# Shown are actives, neighbours in structure and some others; about 9.2% of the full set was active somewhere.
# FLuc modulator: counter-screen for miR-21 project: firefly luciferase inhibitors or activators. P08659. purified FLuc, Km substrates, luminescence inhibition. Potency, µM (top dose mostly 57.5 µM), inactives show at the highest dose activity change, negative = inhibition, usual class: inhibitors. hit rate 6.9% among 360,000. AID 588342;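 also: plate controls were vehicle for no effect and reference inhibitor for full effect; nearly all actives have a fitted effect of over 55% in size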
# Target sequence (P08659 whole entry, looked up): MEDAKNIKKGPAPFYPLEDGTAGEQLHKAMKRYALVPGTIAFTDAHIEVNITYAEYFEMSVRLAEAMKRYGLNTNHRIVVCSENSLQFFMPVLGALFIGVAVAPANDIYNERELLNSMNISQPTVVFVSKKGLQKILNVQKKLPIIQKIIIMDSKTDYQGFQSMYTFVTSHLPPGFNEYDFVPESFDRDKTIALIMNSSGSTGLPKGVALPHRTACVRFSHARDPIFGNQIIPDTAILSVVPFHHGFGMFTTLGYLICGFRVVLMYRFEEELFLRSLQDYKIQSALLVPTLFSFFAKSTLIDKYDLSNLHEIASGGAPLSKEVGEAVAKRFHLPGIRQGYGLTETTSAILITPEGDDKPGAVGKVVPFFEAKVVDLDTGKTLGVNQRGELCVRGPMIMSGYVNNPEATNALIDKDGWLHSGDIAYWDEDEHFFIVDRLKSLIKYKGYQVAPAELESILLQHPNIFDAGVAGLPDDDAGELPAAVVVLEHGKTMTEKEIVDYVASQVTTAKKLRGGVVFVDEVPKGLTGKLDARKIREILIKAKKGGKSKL
#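 Purified P. pyralis luciferase (10nM final) with 10uM D-luciferin and 10uM ATP (Km levels) in 50mM Tris acetate pH 7.5, 10mM Mg acetate, 0.01% Tween-20, 0.05% BSA; qHTS 6-point titration, ~60 µM downward; luminescence read.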
# Rab9 promoter act: activators of Rab9 promoter | Huh7 Rab9 promoter-luciferase reporter, luminescence, 24 h | Potency, µM (series often up to 9.22 µM), inactives show at the top dose activation, negative = inhibition, most hits filed as activators | hit rate 2.8% among 320,000; also: % of control where 0% means no effect; nearly all actives have a fitted effect of over 60% in size
#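 Luminescence from Amplite-detected luciferase (10 minutes, ambient) reports Rab9 promoter activation. Before that, stable Rab9-luciferase Huh7 cells (1500/well, reduced-serum OP-MEM I plus 10% FBS) were exposed to compound for 24 hours at 37C.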
# ELG1 DNA repair: ELG1-dependent DNA repair inhibition | hit rate 2.3% among 330,000 | Potency, µM (titrated, usually from 46.1 µM), inactives show top-dose activity change, negative = inhibition, usual class: inhibitors | HEK293T ELG1-luciferase reporter, luminescence, 16 h; DNA damage induced by 5-fluorouridine | AID 504467; also: % is scaled to controls: 0 for no effect and ±100 for the full control effect; nearly all actives have a fitted effect of over 55% in size
#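 In this reporter screen, reduction of luminescence relative to DMSO vehicle indicated activity. Compounds and 5-fluorouridine were added together to 2,000 cells per well, incubated for 16 hr at 37 °C, then developed with ONE-Glo.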
# ELG1 genotox: induces genotoxicity in HEK293T cells with luciferase-tagged ELG1. HEK293T ELG1-luciferase reporter, luminescence, 16 h. Potency, µM (highest dose often 46 µM), without a hit: at the top dose activity change, positive = activation, usual class: activators. hit rate 1.3% among 330,000; also: % of control where 0% means no effect; nearly all actives have a fitted effect of over 60% in size
#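 Genotoxicity was scored as increased ELG1-luciferase reporter signal, measured by ONE-Glo luminescence (30 min, room temperature). Compound or vehicle exposure of the HEK293T reporter cells lasted 16 hr at 37°C.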
# SMN2 splice up: SMN2 splice variant enhancement | HEK293 SMN2-luciferase splicing reporter, luminescence, 30-36 h | Potency, µM (highest dose often 46.1 µM), for the others: at the top dose activity change, positive = activation, usual class: activators | hit rate 2.8% among 210,000 | AID 1458; also: % of control where 0% means no effect; nearly all actives have a fitted effect of over 55% in size
#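 HEK293 cells carry an SMN2 […]–luciferase reporter in which exon 7 inclusion puts luciferase in frame. Cells were plated 10-12 h before compound addition, then incubated 30-36 h at 37C. ONE-Glo luminescence was read; sodium butyrate at 4.5 mM final served as control.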
# NPC1 promoter act: activates the NPC1 promoter | Huh7 NPC1 promoter luciferase reporter, 24 h | Potency, µM (series often up to 9.22 µM), for inactives: top-dose activation, usual class: activators | hit rate 2.4% among 320,000 | AID 485313; also: % of control where 0% means no effect; nearly all actives have a fitted effect of over 60% in size
#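 NPC1 promoter–luciferase Huh7 cells; 24 h compound; luminescence.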
# * marks the source's active call; other numbers are inactive results; u = inconclusive; x = no result given; [ ] = remark or other dose. Calls follow the shape of the dose curve; as a rule, active = well fitted curve in the direction sought with a large enough effect; inconclusive = small, poorly fitted or top-dose-only effect, or another doubt; inactive = no such curve, though single readings can be large; an effect the other way counts as inactive or inconclusive. Potency is read from the fitted curve at half-maximal effect.
SMILES,FLuc modulator,Rab9 promoter act,ELG1 DNA repair,ELG1 genotox,SMN2 splice up,NPC1 promoter act
CCOC(=O)c1sc(NC(=O)c2ccco2)c(C#N)c1C,13.5µM*,-2.1%,14.4%,-1.8%,-2.6%,0.0%
COc1cccc(NC(=O)c2cccc(C(=O)Nc3cccc(OC)c3)n2)c1,u,-2.5%,u,1.6%,x,-3.6%
CC(C)N(Cc1nc(-c2ccccc2)no1)C(=O)c1ccc(Cl)cc1,2.2%,-4.6%,-12.0%,-13.4%,-12.5%,0.7%
Cc1ccc2c(c1)C(c1ccccc1)N(C(=O)c1ccc(OC(C)C)cc1)CC(=O)N2 (stereo unspecified),-2.0%,x,x,x,-4.4%,x
CC(=O)Nc1cccc(-n2nnc(SCC(=O)c3ccccc3)n2)c1,16.9µM*,3.16µM*,u,u,x,2.82µM*
CCCCC(=O)Nc1cccc(-c2cn3ccccc3n2)c1,12µM*,22.5%,u,5.5%,x,29.7%
Cc1onc(-c2ccccc2)c1NC(=O)Nc1ccc(OC(F)F)cc1,-1.1%,0.7%,u,-2.7%,x,-5.3%
O=C(N/N=C/C(Br)=C/c1ccccc1)C1CC1,u,2.82µM*,u,10.3%,x,29.4%
Cn1c(C(=O)N2CCC(C(=O)N3CCN(Cc4ccc5c(c4)OCO5)CC3)CC2)cc2sccc21,0.7%,-14.5%,7.31µM*,-28.4%,-37.5%,-7.9%
Nc1nn(-c2cccc(F)n2)cc1-c1ccccc1,3.01µM*,0.631µM*,u,2.91µM*,14.1µM*,2µM*
COc1cc(NC(=O)/C=C/c2ccccc2[N+](=O)[O-])cc(OC)c1,21.3µM*,25.3%,1.7%,0.0%,u,17.1%
COc1ccccc1CN(Cc1nc2ccccc2c(=O)[nH]1)C(=O)Nc1cccc(C)c1,u,4.4%,u,-0.8%,6.0%,6.8%
O=C(Nc1ccn(-c2ccccc2)n1)c1ccc(S(=O)(=O)N2CCCCCC2)cc1,0.4%,-10.4%,5.17µM*,-23.6%,-72.4%,-9.6%
CCOC(=O)c1[nH]c2ccc(OC)cc2c1C,13.5µM*,u,u,u,4.0%,u
Cc1ccc(CNC(=O)CCC(=O)c2cccs2)cc1,-20.2%,1.2%,11.0%,-0.1%,-19.6%,-1.4%
Cc1ccc(-n2cccc2/C=C2/C(=N)N3C(=NC2=O)SN=C3S(C)(=O)=O)cc1,19µM*,2.5%,-12.7%,0.1%,-14.5%,-1.3%
Cc1oc(C(=O)Nc2ccc(O)cc2)cc1COc1ccccc1,u,-8.9%,11.1%,u,u,0.0%
O=[N+]([O-])c1ccc(-c2nc(=S)c3c(o2)CCCC3)cc1,u,29.1%,u,3.3%,13.1%,30.0%
CN(N)c1nc(C(F)(F)F)nc2ccccc12,-1.8%,-6.3%,-25.4%,-12.5%,8.9%,-2.9%
CCN(CC(=O)Nc1cc(Cl)ccc1C)C(=O)c1ccc(N2CCCC2=O)cc1,5.4%,-2.9%,u,0.4%,x,-2.8%
CC1(C)Cc2c(sc3nc(N/N=C/c4ccccc4)[nH]c(=O)c23)CO1,u,21.8%,2.2%,1.7%,-40.3%,3.3%
COc1ccc(/C=C2\SC(=S)N(CCC(=O)Nc3cccc(O)c3)C2=O)cc1OC,u,-1.8%,2.3%,10.0%,x,-6.0%
COc1cc(OC)c(OC)cc1/C=C1\SC(N2CCCCC2)=NC1=O,3.79µM*,-2.5%,u,9.1%,x,-1.8%
O=C(CSc1ccc(-c2ccccc2)nn1)c1cccs1,u,u,u,u,17.8µM*,u
Cc1ccccc1N1CCN(C2CCCN(C(=O)c3snnc3C)C2)CC1 (stereo unspecified),1.9%,-13.3%,11.6%,-4.3%,x,-6.8%
SMILES,FLuc modulator,Rab9 promoter act,ELG1 DNA repair,ELG1 genotox,SMN2 splice up,NPC1 promoter act
NS(=O)(=O)c1ccc(N/C=C\C(=O)c2ccc(F)cc2)cc1,15.1µM*,3.55µM*,u,u,12.6µM*,3.98µM*
CC(=O)N1CCN(Cc2nc3scc(-c4ccccc4)c3c(=O)[nH]2)CC1,-1.1%,-2.3%,-7.1%,-0.5%,-7.4%,-4.2%
CCOC(=O)c1c(C)oc2nc(C)nc(NCC3CCN(Cc4ccc(C)cc4)CC3)c12,-2.1%,x,x,x,x,x
CCCOc1ccc(-c2cnc(N)s2)cc1,10.7µM*,3.16µM*,u,u,17.8µM*,u
Cc1cc(C)cc(OCC(=O)Nc2nonc2NC(=O)COc2cc(C)cc(C)c2)c1,-2.4%,-5.7%,5.8%,-1.3%,-2.1%,-2.1%
CC(C)CCNC(=O)c1ccc2c(c1)nc1n2CCCCC1,6.01µM*,x,x,x,x,x
CCCCC(=O)Nc1cc(C)c(NC(=O)c2cccs2)cn1,0.2%,-2.3%,-11.5%,-0.5%,x,-5.2%
Cc1c(C(=O)NC2CCCCC2C)oc2ccccc12 (stereo unspecified),13.5µM*,5.1%,u,-17.4%,x,-0.7%
O=C(Nc1cccc(-c2cn3ccccc3n2)c1)c1ccccc1,4.78µM*,u,u,-2.2%,u,24.1%
Nc1nc2nn(-c3ccccc3)nc2c(=O)[nH]1,4.78µM*,2.82µM*,u,u,x,2µM*
Cc1cc2nc(-c3ccc(NC(=O)c4ccc(OCC(C)C)cc4)cc3)oc2cc1C,-12.2%,x,x,x,1.2%,x
COc1ccccc1CNC(=O)C(=O)NCC(c1cccs1)S(=O)(=O)c1ccccc1 (stereo unspecified),-8.9%,x,x,x,x,x
COc1ccc(NC(=O)N2C3CCCC2CC(NC(=O)c2ccccc2)C3)cc1 (stereo unspecified),5.9%,-2.9%,-1.8%,2.2%,x,-0.6%
O=S(=O)(c1cccc(Cl)c1)n1c(/C=C/c2ccccc2Cl)nc2ccccc21,0.0953µM*,x,x,x,x,x
Cc1ccn2cc(-c3cccc(NC(=O)c4cccs4)c3)nc2c1,2.39µM*,u,-7.2%,-1.2%,u,19.0%
Cc1ccc(-c2nn3c(C)nnc3c3ccccc23)cc1S(=O)(=O)NCc1ccco1,17.1%,13.8%,u,u,12.6µM*,-0.3%
CCOC(=O)c1c(N)sc(C(=O)Nc2ccccc2F)c1C,1.9µM*,0.398µM*,u,u,8.91µM*,2.51µM*
O=C(c1ccccc1)c1ccc2nc(Nc3cc(Cl)ccc3O)c3nncn3c2c1,-7.4%,x,x,x,x,x
CCCCCC(=O)Nc1ccc2ccccc2c1,13.5µM*,u,u,u,u,u
Cc1occc1C(=O)N/N=C/c1c[nH]c2ccccc12,13.5µM*,u,u,u,4.6%,u
Cn1c(=O)[nH]c(=O)c2c1nc(CN1CCN(c3ccc(F)cc3)CC1)n2CCCc1ccccc1,1.8%,-3.3%,u,-2.4%,6.7%,1.6%
CCC(CC)c1nnc(NC(=O)C2COc3ccccc3O2)s1 (stereo unspecified),7.57µM*,1.26µM*,u,u,u,1.58µM*

# From PubChem
